Mdm2-MdmX inh: human Mdm2/MdmX binding inhibition | O15151+Q00987 | SaOS-2 split-luciferase Mdm2/MdmX complementation, luminescence | inhibition, % at 8 µM | 3% of 330,000 active | AID 485346;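 active means inhibition of at least 50% at 8 µM in the primary screen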
Target sequence (O15151 whole entry, looked up): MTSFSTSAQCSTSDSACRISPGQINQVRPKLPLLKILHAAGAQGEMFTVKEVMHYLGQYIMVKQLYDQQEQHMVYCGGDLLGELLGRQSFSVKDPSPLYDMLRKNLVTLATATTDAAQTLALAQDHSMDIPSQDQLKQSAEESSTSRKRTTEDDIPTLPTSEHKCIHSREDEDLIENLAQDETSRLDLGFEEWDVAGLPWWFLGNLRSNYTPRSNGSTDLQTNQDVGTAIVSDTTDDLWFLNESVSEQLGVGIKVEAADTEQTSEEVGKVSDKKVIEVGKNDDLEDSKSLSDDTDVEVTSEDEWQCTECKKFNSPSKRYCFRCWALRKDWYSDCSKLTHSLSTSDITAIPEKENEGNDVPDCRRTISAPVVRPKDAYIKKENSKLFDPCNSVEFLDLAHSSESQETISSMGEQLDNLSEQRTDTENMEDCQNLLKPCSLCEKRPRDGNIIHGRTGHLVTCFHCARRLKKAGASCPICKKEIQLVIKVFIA
Target sequence (Q00987 whole entry, looked up): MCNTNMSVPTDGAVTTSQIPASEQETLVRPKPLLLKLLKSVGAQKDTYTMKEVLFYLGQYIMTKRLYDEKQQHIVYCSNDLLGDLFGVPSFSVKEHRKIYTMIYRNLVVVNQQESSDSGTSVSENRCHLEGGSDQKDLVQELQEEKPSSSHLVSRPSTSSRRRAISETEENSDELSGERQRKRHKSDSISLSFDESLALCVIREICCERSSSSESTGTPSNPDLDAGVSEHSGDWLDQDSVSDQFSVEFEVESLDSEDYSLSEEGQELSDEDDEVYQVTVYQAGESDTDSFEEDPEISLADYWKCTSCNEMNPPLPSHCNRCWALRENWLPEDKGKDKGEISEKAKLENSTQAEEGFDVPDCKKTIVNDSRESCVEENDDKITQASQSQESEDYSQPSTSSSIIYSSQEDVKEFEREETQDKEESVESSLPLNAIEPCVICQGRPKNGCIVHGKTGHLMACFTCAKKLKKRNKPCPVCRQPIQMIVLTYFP
Gli-Sufu block: Gli-Sufu pathway antagonism | Sufu-KO-LIGHT fibroblasts, Gli luciferase reporter luminescence | inhibition, % at 5 µM | 0.74% of 340,000 active | AID 588413;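 active means inhibition above about 55%, limit read from the data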;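 further: 0% = DMSO-treated cells and 100% = wells with medium but no cells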
Jurkat NFkB inh: lowers PMA/ionomycin-induced NF-kB signal in Jurkat cells. PMA/ionomycin-induced NF-kB luciferase reporter, luminescence. inhibition, % at 4 µM. 0.53% of 330,000 active. AID 435003; in the data active means inhibition above about 50%
CSC inhib: cancer stem cell inhibition; cancer stem cell-like cells viability, luminescence; inhibition, % at 7.5 µM; 1.1% of 300,000 active; AID 2717; in the data active means inhibition above about 75%; tested in HMLE shEcad cells
697 NFkB inh: lowers PMA/ionomycin-induced NF-kB signal in 697 B cells | 697 B-cell NF-kB luciferase reporter, 16 h | inhibition, % at 4 µM | 0.33% of 330,000 active | AID 435022; in the data active means inhibition above about 35%
Beta apoptosis: blocks beta cell apoptosis | INS-1E cytokine-induced death, ATP luminescence, 48 h; percent of positive-control rescue, neutral wells zero | protection from apoptosis, % (no concentration beside the values) | 0.8% of 300,000 active;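 active means Every replicate reaches about 75%, or at least half do and their mean reaches it too, limit read from the data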;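 further: 0% = cytokine-treated negative control wells and 100% = positive control rescue; higher means more ATP so stronger rescue from cytokine killing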
Mdm2-MdmX conf: human Mdm2/MdmX binding inhibition, confirmed; shares compounds with Mdm2-MdmX inh; luminescent assay; inhibition, % at 8 µM; 55% of 10,000 active; AID 489028; in the data active means inhibition above about 40%
FLuc counter: inhibits full-length luciferase, flagging false Mdm2/MdmX hits | shares compounds with Mdm2-MdmX inh | SaOS-2 full-length luciferase counterscreen, luminescence | inhibition, % at 8 µM | 77% of 6,200 active | AID 504607;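 active means mean inhibition at 8 µM reaching about 37%, which flags the compound as non-specific, limit read from the data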;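 further: p53-null SaOS-2 cells with luciferase driven by a doxycycline-inducible promoter; compound on cells about two nights before reading with doxycycline added after day one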
An asterisk follows results filed as active. Hits are enriched below; roughly 4.5% of the tested compounds scored in any of these assays.

For O=C(c1ccccc1)c1c[nH]c2ccccc12 the results were Gli-Sufu block -9, CSC inhib -3 and Beta apoptosis 2.
For O=C(NCCOc1ccccc1Cl)c1cccc2c1C(=O)c1ccc(Cl)cc1S2(=O)=O the results were Mdm2-MdmX inh 59*, Gli-Sufu block -9, Jurkat NFkB inh 4, CSC inhib 20, 697 NFkB inh 5, Beta apoptosis 6 and Mdm2-MdmX conf -3.
`Cc1nn(Cc2c(Cl)cccc2Cl)c(C)c1NC(=O)c1sc2ccccc2c1Cl` gave Mdm2-MdmX inh 53*, Gli-Sufu block -7, Jurkat NFkB inh 1, CSC inhib -3, 697 NFkB inh 5, Beta apoptosis 46 and Mdm2-MdmX conf 14.
`Cc1ccc(NC(=O)c2ccccc2O)cc1` gave Mdm2-MdmX inh -142, Gli-Sufu block 2, Jurkat NFkB inh -97, 697 NFkB inh -213 and Beta apoptosis -7.
Screening Cc1ccc(NC(=O)c2ncn(CCCN3CCN(Cc4cccc5ccccc45)CC3)n2)cc1C returned Gli-Sufu block 2.
`O=C1Nc2ccccc2C(=O)N2C[C@@H](O)C[C@H]12` gave Mdm2-MdmX inh -9, Gli-Sufu block 18, Jurkat NFkB inh -14, CSC inhib -15, 697 NFkB inh -10 and Beta apoptosis -4.
For COc1ccc(CC2(CO)COc3ccccc3C2=O)cc1 (stereo not drawn) the results were Mdm2-MdmX inh 51*, Gli-Sufu block -7, Jurkat NFkB inh 34, CSC inhib 49, 697 NFkB inh -11, Beta apoptosis 0, Mdm2-MdmX conf 39 and FLuc counter 85*.
`COc1ccc(/C=C2\CCOC2=O)cc1` gave Mdm2-MdmX inh 21, Gli-Sufu block 4, Jurkat NFkB inh -1, CSC inhib 6, 697 NFkB inh -3 and Beta apoptosis -5.
`CS(=O)(=O)Nc1cccc2cccnc12` gave Mdm2-MdmX inh 31, Gli-Sufu block -11, Jurkat NFkB inh 5, CSC inhib -10, 697 NFkB inh -7 and Beta apoptosis 4.
`O=C(NCCN1CCN(S(=O)(=O)c2ccc([N+](=O)[O-])cc2)CC1)C(=O)Nc1ccccc1` gave Mdm2-MdmX inh 71*, Gli-Sufu block 10, Jurkat NFkB inh -13, CSC inhib 6, 697 NFkB inh 10, Beta apoptosis 2 and Mdm2-MdmX conf 15.
For O=C(O)c1cc(N/N=C/c2ccncc2)ccc1Cl the results were Mdm2-MdmX inh -14, Gli-Sufu block -3, Jurkat NFkB inh 8, CSC inhib 3, 697 NFkB inh 2 and Beta apoptosis -1.
Screening O=C(Nc1ncccc1O)c1ccc(NS(=O)(=O)c2ccc3[nH]c(=O)[nH]c3c2)cc1 returned Mdm2-MdmX inh 30, Gli-Sufu block 26, Jurkat NFkB inh 7 and 697 NFkB inh -33.
`O=C(Cn1cc([N+](=O)[O-])cn1)NCc1cc2ccccc2[nH]1` gave Mdm2-MdmX inh 6, Gli-Sufu block -3, Jurkat NFkB inh 14, CSC inhib -8, 697 NFkB inh -32 and Beta apoptosis -1.
For O=C(NCCc1ccccc1)C1CCC(Cn2c(=O)c3ccccc3n(Cc3cccc(F)c3)c2=O)CC1 (stereo not drawn) the results were Mdm2-MdmX inh 49, Gli-Sufu block 10, Jurkat NFkB inh 5, CSC inhib -3, 697 NFkB inh -10 and Beta apoptosis 4.
`O=C(/C=C/C=C/c1ccccc1)CC1(O)C(=O)N(CCc2ccccc2)c2ccccc21` (stereo not drawn) gave Mdm2-MdmX inh 53*, Gli-Sufu block -37, Jurkat NFkB inh 0, CSC inhib 15, 697 NFkB inh 18, Beta apoptosis -1 and Mdm2-MdmX conf -1.
For Cc1csc(=O)n1CCC(=O)N(C)Cc1c(F)cccc1Cl the results were Mdm2-MdmX inh 9, Gli-Sufu block 4, Jurkat NFkB inh -3, CSC inhib -17, 697 NFkB inh 12 and Beta apoptosis 4.
`CCOC(=O)c1sc(NC(=O)CN(CC(C)C)CC(C)C)c(C(=O)OCC)c1C` gave Mdm2-MdmX inh 61*, Gli-Sufu block 12, Jurkat NFkB inh 16, CSC inhib 32, 697 NFkB inh 1, Beta apoptosis 3 and Mdm2-MdmX conf 0.
Screening CC(C)Cn1c(N)c(C(=O)COC(=O)c2cc(C(F)(F)F)nc3c(C(F)(F)F)cccc23)c(=O)n(C)c1=O returned Mdm2-MdmX inh 88*, Jurkat NFkB inh 10, CSC inhib -2, 697 NFkB inh -2, Beta apoptosis -5 and Mdm2-MdmX conf 5.
COc1ccc(-c2c/c(=N\c3nc(-c4ccccc4)c(C)s3)c3ccccc3o2)cc1O was read as Mdm2-MdmX inh 84*, Gli-Sufu block 31, Jurkat NFkB inh 19, CSC inhib 80*, 697 NFkB inh -52, Beta apoptosis 28, Mdm2-MdmX conf 57* and FLuc counter 95*.
O=C(Cc1ccccc1)Nc1ccc(NC(=O)c2ccccc2)c(Cl)c1 was read as Mdm2-MdmX inh -4, Jurkat NFkB inh -14, CSC inhib -5, 697 NFkB inh -13 and Beta apoptosis 2.
For CCNc1nc(NCC)n2c(SC(C(=O)Nc3cc(Cl)cc(Cl)c3)c3ccccc3)nnc2n1 (stereo not drawn) the results were Mdm2-MdmX inh 95*, Gli-Sufu block 20, Jurkat NFkB inh 5, CSC inhib inconclusive, 697 NFkB inh -28, Beta apoptosis 3 and Mdm2-MdmX conf -3.
Screening O=C(N/N=C/c1ccc(O)cc1O)c1ccc(CN2C(=O)c3cccc4cccc2c34)cc1 returned Mdm2-MdmX inh 75*, Gli-Sufu block 21, Jurkat NFkB inh 33, CSC inhib 3, 697 NFkB inh -78, Beta apoptosis 93*, Mdm2-MdmX conf 75* and FLuc counter 29.
CC(C)NC(=O)c1ccccc1NC(=O)/C=C/c1cccc([N+](=O)[O-])c1 was read as Mdm2-MdmX inh 75*, Gli-Sufu block -1, Jurkat NFkB inh 13, CSC inhib 96*, 697 NFkB inh 3, Beta apoptosis 113* and Mdm2-MdmX conf 11.
For Cc1ccc(-c2nc(NC(=O)c3nn(C)cc3[N+](=O)[O-])sc2C)cc1C the results were Mdm2-MdmX inh 81*, Gli-Sufu block -10, Jurkat NFkB inh 24, 697 NFkB inh -37, Beta apoptosis 107*, Mdm2-MdmX conf 100* and FLuc counter 51*.
`Cc1ccc(-c2csc(=Nc3cccnc3)n2CCCn2ccnc2)cc1C` gave Mdm2-MdmX inh 71*, Gli-Sufu block 46, Jurkat NFkB inh 30, CSC inhib -21, 697 NFkB inh -96, Beta apoptosis 0, Mdm2-MdmX conf 75* and FLuc counter 24.
For NS(=O)(=O)c1ccc(CCNC(=S)NC(=O)c2ccccc2Br)cc1 the results were Mdm2-MdmX inh 18, Gli-Sufu block 2, Jurkat NFkB inh 3, CSC inhib 11, 697 NFkB inh -12 and Beta apoptosis 3.
